According to PubChem BioAssay (NCATS):
Inconclusive results are not listed. The source made the active and inactive calls.

Target: T1, Tyrosine-protein phosphatase non-receptor type substrate 1 (Homo sapiens) + Leukocyte surface antigen CD47 (Homo sapiens) (UniProt P78324+Q08722)
Assay: CD47-SIRPalpha protein protein interaction - LANCE assay qHTS validation (AID 1347057; active = well fitted curve in the direction sought with a large enough effect in the signal ratio, with a control signal flat, not every such curve was filed as active; the % refers to the signal ratio)
Conditions: Recombinant CD47-His / biotin-SIRPalpha, TR-FRET ratio; series mostly up to 38.3 µM; activity change, negative = inhibition: at the top concentration
Outline: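 Inhibition of soluble CD47/SIRPalpha ectodomain association by titrated compounds, measured as 665/615 nm time-resolved FRET ratio after sequential 30 min room-temperature incubations.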
Note: 0% is about no effect.

T1 sequence (P78324 whole entry, looked up): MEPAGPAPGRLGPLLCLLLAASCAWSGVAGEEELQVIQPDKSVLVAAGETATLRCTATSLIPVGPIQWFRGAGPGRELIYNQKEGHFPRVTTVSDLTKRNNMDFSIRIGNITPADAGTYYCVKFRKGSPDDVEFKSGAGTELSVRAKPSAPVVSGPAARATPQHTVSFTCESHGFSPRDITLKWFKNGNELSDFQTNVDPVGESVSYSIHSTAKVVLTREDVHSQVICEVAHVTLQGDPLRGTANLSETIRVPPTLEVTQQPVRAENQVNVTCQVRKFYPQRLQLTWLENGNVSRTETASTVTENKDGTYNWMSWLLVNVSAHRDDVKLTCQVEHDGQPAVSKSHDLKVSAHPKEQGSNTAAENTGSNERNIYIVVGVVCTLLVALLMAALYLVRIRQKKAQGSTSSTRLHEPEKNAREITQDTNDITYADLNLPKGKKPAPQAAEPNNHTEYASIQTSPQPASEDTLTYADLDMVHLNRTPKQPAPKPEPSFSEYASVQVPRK
T1 sequence (Q08722 whole entry, looked up): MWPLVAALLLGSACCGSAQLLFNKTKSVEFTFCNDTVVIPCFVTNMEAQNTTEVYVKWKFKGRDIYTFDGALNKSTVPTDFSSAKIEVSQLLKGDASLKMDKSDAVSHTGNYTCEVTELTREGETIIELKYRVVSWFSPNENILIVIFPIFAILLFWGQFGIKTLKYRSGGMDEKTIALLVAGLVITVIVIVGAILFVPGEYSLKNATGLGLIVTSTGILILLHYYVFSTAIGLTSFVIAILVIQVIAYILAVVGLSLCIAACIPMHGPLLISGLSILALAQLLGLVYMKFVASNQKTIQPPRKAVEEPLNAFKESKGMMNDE

Row | SMILES | activity change, negative = inhibition
1 | COc1cc2nc(N3CCN(C(=O)C4COc5ccccc5O4)CC3)nc(N)c2cc1OC (stereo not given) | -1.06% (inactive)
2 | NCCc1cnc[nH]1 | 0.923% (inactive)
3 | CC(C)(Oc1ccc(C2CC2(Cl)Cl)cc1)C(=O)O (stereo not given) | 2.44% (inactive)
4 | CCC1(C)CC(=O)NC1=O (stereo not given) | -0.213% (inactive)
5 | NC(=O)OCC(COC(N)=O)c1ccccc1 | 2.39% (inactive)
6 | O=C1N(c2ccccc2)c2ccccc2C1(Cc1ccncc1)Cc1ccncc1 | 1.28% (inactive)
7 | NC(=O)NO | 1.59% (inactive)
8 | CN1CCN(C2=Nc3cc(Cl)ccc3Nc3ccccc32)CC1 | -0.612% (inactive)
9 | CCN1CCCC1CNC(=O)c1cc(S(=O)(=O)CC)c(N)cc1OC (stereo not given) | 0.112% (inactive)
10 | CN1CCC(=C2c3ccccc3CC(=O)c3sccc32)CC1 | 1.19% (inactive)
11 | COc1ccc2c(c1)c(CC(=O)O)c(C)n2C(=O)c1ccc(Cl)cc1 | -2.78% (inactive)
12 | CN(C)c1nc(N(C)C)nc(N(C)C)n1 | 0.176% (inactive)
13 | CN1CCN2c3ccccc3Cc3ccccc3C2C1 (stereo not given) | -0.516% (inactive)
14 | CN1CCC(=C2c3ccccc3C=Cc3ccccc32)CC1 | 1.46% (inactive)
15 | Fc1ccc([C@@H]2CCNC[C@H]2COc2ccc3c(c2)OCO3)cc1 | 1.14% (inactive)
16 | Clc1ccc2c(c1)C(N1CCNCC1)=Nc1ccccc1O2 | 0.196% (inactive)
17 | CCOC(=O)C(C)(C)Oc1ccc(Cl)cc1 | 0.572% (inactive)
18 | O=c1[nH]cc(F)c(=O)[nH]1 | -0.209% (inactive)
19 | CCc1cccc2c3c([nH]c12)C(CC)(CC(=O)O)OCC3 (stereo not given) | -0.352% (inactive)
20 | Cn1cnc2c1c(=O)[nH]c(=O)n2C | 0.396% (inactive)
21 | Nc1nc2c(ncn2COC(CO)CO)c(=O)[nH]1 | -0.176% (inactive)
22 | O=C(c1ccc(OCCN2CCCCC2)cc1)c1c(-c2ccc(O)cc2)sc2cc(O)ccc12 | 1.39% (inactive)
23 | Nc1ccn([C@H]2CC[C@@H](CO)O2)c(=O)n1 | -0.923% (inactive)
24 | CCOC(=O)c1ncn2c1CN(C)C(=O)c1cc(F)ccc1-2 | -0.221% (inactive)
25 | CC(C)NCC(O)COc1ccc(CCOCC2CC2)cc1 (stereo not given) | 0.25% (inactive)
26 | O=C(c1ccc(F)cc1)C1CCN(CCn2c(=O)[nH]c3ccccc3c2=O)CC1 | -0.407% (inactive)
27 | O=c1c(-c2ccc(O)cc2)coc2cc(O)cc(O)c12 | 0.802% (inactive)
28 | Cn1ccc2cc3c(cc21)CCN3C(=O)Nc1cccnc1 | -0.572% (inactive)
29 | CC12CC3CC(C)(C1)CC(N)(C3)C2 | 0.967% (inactive)

Target: T1, Tyrosine-protein phosphatase non-receptor type substrate 1 (Homo sapiens) + Leukocyte surface antigen CD47 (Homo sapiens)
Assay: CD47-SIRPalpha protein protein interaction - HTRF assay qHTS validation (AID 1347058; active = well fitted curve in the direction sought with a large enough effect in the signal ratio, not every such curve was filed as active; the % refers to the signal ratio)
Conditions: TR-FRET HTRF CD47-His / biotin-SIRPalpha binding, ratio 665/615; series mostly up to 38.3 µM; activity change, negative = inhibition: at the top concentration
Outline: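 Soluble extracellular domains (6His-CD47, Avi-tag-biotinylated SIRPalpha) in PBS pH 7.4 with 0.05% IGEPAL CA-630. Compounds were preincubated 30 min at RT with CD47 and anti-His-Eu, then SIRPalpha and SAV-XL665 were added. TR-FRET 665/615 ratio.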

Row | SMILES | activity change, negative = inhibition
30 | COc1cc2nc(N3CCN(C(=O)C4COc5ccccc5O4)CC3)nc(N)c2cc1OC (stereo not given) | -0.998% (inactive)
31 | NCCc1cnc[nH]1 | -2.98% (inactive)
32 | CC(C)(Oc1ccc(C2CC2(Cl)Cl)cc1)C(=O)O (stereo not given) | 0.618% (inactive)
33 | CCC1(C)CC(=O)NC1=O (stereo not given) | -8.58% (inactive)
34 | NC(=O)OCC(COC(N)=O)c1ccccc1 | 0.553% (inactive)
35 | O=C1N(c2ccccc2)c2ccccc2C1(Cc1ccncc1)Cc1ccncc1 | -0.112% (inactive)
36 | NC(=O)NO | 0.912% (inactive)
37 | CN1CCN(C2=Nc3cc(Cl)ccc3Nc3ccccc32)CC1 | -2.09% (inactive)
38 | CCN1CCCC1CNC(=O)c1cc(S(=O)(=O)CC)c(N)cc1OC (stereo not given) | 1.15% (inactive)
39 | CN1CCC(=C2c3ccccc3CC(=O)c3sccc32)CC1 | 5.59% (inactive)
40 | COc1ccc2c(c1)c(CC(=O)O)c(C)n2C(=O)c1ccc(Cl)cc1 | 1.15% (inactive)
41 | CN(C)c1nc(N(C)C)nc(N(C)C)n1 | -3.23% (inactive)
42 | CN1CCN2c3ccccc3Cc3ccccc3C2C1 (stereo not given) | 5.78% (inactive)
43 | Clc1ccc2c(c1)C(N1CCNCC1)=Nc1ccccc1O2 | -2.73% (inactive)
44 | CCOC(=O)C(C)(C)Oc1ccc(Cl)cc1 | 3.8% (inactive)
45 | O=c1[nH]cc(F)c(=O)[nH]1 | 0.32% (inactive)
46 | CCc1cccc2c3c([nH]c12)C(CC)(CC(=O)O)OCC3 (stereo not given) | 2.11% (inactive)
47 | Cn1cnc2c1c(=O)[nH]c(=O)n2C | 0.949% (inactive)
48 | Nc1nc2c(ncn2COC(CO)CO)c(=O)[nH]1 | 3.25% (inactive)
49 | Nc1ccn([C@H]2CC[C@@H](CO)O2)c(=O)n1 | 5.41% (inactive)
50 | CCOC(=O)c1ncn2c1CN(C)C(=O)c1cc(F)ccc1-2 | 1.16% (inactive)
51 | CC(C)NCC(O)COc1ccc(CCOCC2CC2)cc1 (stereo not given) | 0.297% (inactive)
52 | O=C(c1ccc(F)cc1)C1CCN(CCn2c(=O)[nH]c3ccccc3c2=O)CC1 | 0.346% (inactive)
53 | O=c1c(-c2ccc(O)cc2)coc2cc(O)cc(O)c12 | -0.388% (inactive)
54 | Cn1ccc2cc3c(cc21)CCN3C(=O)Nc1cccnc1 | -10.1% (inactive)
55 | CC12CC3CC(C)(C1)CC(N)(C3)C2 | -4.12% (inactive)
